Screen size: about 190,000 compounds; about 810 (0.43%) were called active. What follows is part of a selection rich in actives, with near analogues and random picks from the rest. Unmarked numbers belong to inactive results. Rule as the data show it: active = inhibition above about 50%; inactive = the rest.
The compounds below were run against Mannose-6-phosphate isomerase (Homo sapiens) (UniProt P34949) (assay: inhibitors of human PMI, primary screen, biochemical, fluorescence intensity, coupled assay (AID 1209;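 also: plate controls were DMSO vehicle for no effect and wells lacking substrate for full effect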)). Details: purified PMI enzyme, at 20 µM, stronger effect = higher value.
Chain of Mannose-6-phosphate isomerase (Homo sapiens) (P34949 whole entry, looked up): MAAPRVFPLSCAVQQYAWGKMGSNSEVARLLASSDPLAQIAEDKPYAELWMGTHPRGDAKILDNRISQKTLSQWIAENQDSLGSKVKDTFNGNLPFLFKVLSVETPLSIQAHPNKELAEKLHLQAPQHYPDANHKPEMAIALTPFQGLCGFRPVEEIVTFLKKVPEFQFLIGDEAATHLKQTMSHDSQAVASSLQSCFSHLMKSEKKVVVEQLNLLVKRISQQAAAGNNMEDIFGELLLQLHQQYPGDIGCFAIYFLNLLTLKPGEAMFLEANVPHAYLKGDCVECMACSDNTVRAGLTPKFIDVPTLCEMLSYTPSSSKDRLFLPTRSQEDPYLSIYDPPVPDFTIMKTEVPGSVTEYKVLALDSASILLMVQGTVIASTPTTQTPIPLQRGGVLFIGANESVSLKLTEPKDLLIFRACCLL
For `Cc1cc([N+](=O)[O-])c(C)cc1-c1ccc(/C=N/NC(=O)c2cccnc2)o1`, the inhibition was 8.6%.
Work on `COC(=O)c1ccc(NC(=O)CSc2n[nH]c(-c3ccncc3)n2)cc1` yielded an inhibition of 11.1%.
Work on `COC(=O)c1sc(NC(=O)c2cc(-c3ccccc3)nc3ccccc23)c(C#N)c1C` yielded an inhibition of 5.2%.
With `COc1cc(/C=N/NC(=O)c2cc3ccccc3cc2O)ccc1OCCN1CCCCC1` the inhibition was 73.9% (active).
With `C=CCn1c(SCc2ccccc2)nnc1-c1cccnc1` the inhibition was 1.3%.
Work on `CCOc1ccc(NC(=S)Nc2cc(-c3ccccc3)[nH]n2)cc1` yielded an inhibition of 35.1%.
`CCOC(=O)C1(Cc2ccc(OC)cc2)CCN(C(=O)CCc2cccnc2)CC1` gave an inhibition of 7.6%.
`CC(NC(=O)c1ccccc1F)c1nnc(SCC(=O)N2CCN(c3ccccc3)CC2)n1C` (stereo not drawn) was tested, and the inhibition was -2.3%.
For `O=c1c2ccccc2sn1-c1ccccc1`, the inhibition was 87.2% (active).
With `CC(=O)Nc1ccc(S(=O)(=O)Nc2ccc(F)c([N+](=O)[O-])c2)cc1` the inhibition was -2.3%.
Compound `COc1cc(/C=N/N=C(/N)c2nonc2N)cc(Br)c1OCc1cccc(C)c1` has an inhibition of 16.3%.
`Cc1cccc2cc(C#N)c(SCc3nnc(-c4ccccc4[N+](=O)[O-])o3)nc12` was tested, and the inhibition was 11.1%.
For `COC(=O)c1c(NC(=S)Nc2ccc(F)cc2[N+](=O)[O-])sc2c1CCCCC2`, the inhibition was 63% (active).
With `CN1CCN(NC(=S)Nc2ccc(OC(F)F)cc2)CC1` the inhibition was -15.1%.
Work on `Cc1ccc(-n2c(C)n[nH]c2=S)cc1` yielded an inhibition of 11.4%.
In the case of `O=C(Cn1nc(C(F)F)cc1C(F)F)N/N=C/c1ccc2c(c1)OCO2`, the inhibition was 92.9% (active).
Work on `COc1ccc(CNC(=O)C/C(C)=N/NC(=O)Cc2ccc(OC)cc2)cc1` yielded an inhibition of -4%.
In the case of `CCOC(=O)CN1CCc2c(C)nc3c(-c4ccc(OC)c(OC)c4)cnn3c21`, the inhibition was 20.1%.
Compound `Cc1sc2nc(CSc3n[nH]c(N)n3)[nH]c(=O)c2c1C` has an inhibition of -10.2%.
`COc1ccc(C(=O)NCC(=O)OCC(=O)N2CC(C)CC(C)C2)cc1` (stereo not drawn) was tested, and the inhibition was 8.6%.
For `Clc1cccc(Cl)c1NC1=NCCN1`, the inhibition was -30.9%.
For `COC(=O)[C@@]1(Cc2ccc(F)cc2)[C@H]2c3cc(C(=O)N4CCCC4)n(CCO)c3C[C@H]2CN1C(=O)c1ccccc1`, the inhibition was 1.6%.
`COC(=O)C(C(C)=O)C1=C/C(=N\S(=O)(=O)c2ccc(C)cc2)c2ccccc2C1=O` (stereo not drawn) was tested, and the inhibition was 22.1%.
`CCOC(=O)C1=C(C)Nc2ccccc2N=C1NC(=O)Cc1ccc(OC)cc1` was tested, and the inhibition was 1.1%.
For `Cc1sc2c3ccsc3ccc2[n+]1C`, the inhibition was -2.6%.
`COCCn1c(Cc2ccccc2)nnc1SCC(=O)Nc1cc(C)on1` was tested, and the inhibition was 3.8%.
Compound `O=C(NCc1ccc(F)cc1)C(c1cccs1)N(C(=O)c1csnn1)C1CC1` (stereo not drawn) has an inhibition of 0.7%.
`Cc1csc(NC(=O)CSc2nc3ccccc3c(=O)[nH]2)n1` gave an inhibition of 0.4%.
For `c1ccc(Cc2nn3c(COc4ccccc4)nnc3s2)cc1`, the inhibition was 53.1% (active).
For `O=S(=O)(c1cccs1)N1CCN(c2ccccn2)CC1`, the inhibition was 5.9%.
`O=C(CSc1ccc(-c2ccccn2)nn1)c1ccc([N+](=O)[O-])cc1` gave an inhibition of 3.7%.
In the case of `COc1ccc2c(c1)-c1nc(/N=C/c3ccccc3O)sc1CC2`, the inhibition was 70% (active).
With `CCC(O)c1c(-c2ccccc2)nn(C)c1Cl` (stereo not drawn) the inhibition was 1.3%.
For `CCOc1ccccc1N1CCN(c2nc(N)c(C#N)c(CC#N)c2C#N)CC1`, the inhibition was 12.6%.
For `CCOC(=O)C1CCN(Cc2ccc(OC)c(C)c2OC)CC1`, the inhibition was -4.3%.
`CCOC(=O)c1sc(N(C)C(C)=O)nc1C` gave an inhibition of -2.3%.
In the case of `CCn1cc(C(=O)OCC(=O)c2cc(C)n(-c3cccc(C(F)(F)F)c3)c2C)c(=O)c2ccc(C)nc21`, the inhibition was -6.6%.
In the case of `O=C(CSc1nnc(-c2ccccc2F)o1)OCc1ccccc1`, the inhibition was -0.7%.
`CN1C(=S)SC(N(O)C(=O)Nc2cccc3ccccc23)C1(C)C` (stereo not drawn) gave an inhibition of 37.9%.
Work on `O=C(NC(=S)Nc1cccc2cnccc12)c1ccccc1` yielded an inhibition of 22.7%.
With `COc1ccccc1N1CCN(C(=O)c2ccc(CSc3ccccc3)cc2)CC1` the inhibition was -1.4%.
For `O=C(Nc1ccccc1)c1sccc1Oc1ccc([N+](=O)[O-])cc1F`, the inhibition was -6%.
In the case of `Cc1ccc2nc(C)c(C(=O)N/N=C/c3ccc(C(=O)O)cc3)cc2c1`, the inhibition was 13.8%.
`Cn1cc2cc(NC(N)=S)ccc2n1` showed an inhibition of 1.7%.
`CCOc1ccc(NC(=O)N2CCC(c3nc4ccccc4[nH]3)CC2)cc1` gave an inhibition of -14.1%.
With `O=C(CCN1CCN(c2ccccc2F)CC1)c1ccc(Br)cc1` the inhibition was 59.8% (active).
For `CCN(CC)CCOC(=O)c1c(C)oc2ccc(OC)cc12`, the inhibition was -3.8%.
In the case of `N/C(=N/O)c1nc(N2CCCCC2)nc(N2CCCCC2)n1`, the inhibition was 2.2%.
`CCN(C(=O)COC(=O)c1cc(-c2ccccc2)nc2c1c(C)nn2-c1ccccc1)C1CCS(=O)(=O)C1` (stereo not drawn) showed an inhibition of 14.7%.
Compound `COc1ccc2c(C#N)c3ccccn3c2c1` has an inhibition of 39.7%.
Work on `COCC(C)NC(=O)/C=C/c1ccc(OC)cc1` (stereo not drawn) yielded an inhibition of 9.4%.
Compound `O=C(CSc1nc2ccccc2s1)CSc1nc2ccccc2s1` has an inhibition of 7.7%.
In the case of `O=C(Nc1ncccn1)c1ccc(C(F)(F)F)cc1`, the inhibition was 4%.
For `CCOc1ccc(CNc2ccc(N3CCCC3)cc2)cc1`, the inhibition was 85.9% (active).
`CC(C)(C)NC(=O)NC(=O)COC(=O)Cc1coc2ccc3ccccc3c12` showed an inhibition of 25.3%.
`O=C(CC(SCCO)c1ccc2c(c1)OCO2)c1ccco1` (stereo not drawn) showed an inhibition of 10.7%.
For `O=[N+]([O-])c1ccc(Cc2ccncc2)cc1`, the inhibition was 1.8%.
For `COc1ccc(NC(=S)Nc2ccc3nccnc3c2)cc1`, the inhibition was 83.8% (active).
Work on `COc1ccccc1NS(=O)(=O)c1cccc(C(=O)NN=C2CCCCCC2)c1` yielded an inhibition of -1.7%.
In the case of `CCOC(=O)c1c(C2COc3ccccc3O2)csc1NC(=O)c1ccco1` (stereo not drawn), the inhibition was 55.5% (active).
For `COc1ccc(N2CCN(C(=O)c3cccn4c(=O)c5ccccc5nc34)CC2)cc1`, the inhibition was -5.8%.
In the case of `CN(C)C(=O)N1CCC(C(=O)NCc2ccccc2Cl)CC1`, the inhibition was 3.2%.
`COc1ccc(OC)c(-n2c(=S)[nH]c3c(sc(=S)n3-c3ccccc3)c2=O)c1` gave an inhibition of 9.9%.
`C=CCNc1ccc(F)c(F)c1N1CCCCCC1=O` was tested, and the inhibition was 4.8%.
In the case of `COC(=O)C1=C(C)NC(C)=C(C(=O)OC)C1c1ccccc1[N+](=O)[O-]`, the inhibition was 83.1% (active).
`COc1ccccc1-n1cnnc1SCC(=O)Nc1cccc(S(=O)(=O)N2CCCCC2)c1` showed an inhibition of 7.9%.
`COC(=O)c1ccc2c(c1)C(C)(C)C(/C=C/c1ccc(OC)c(OC)c1OC)=[N+]2C` was tested, and the inhibition was 91.8% (active).
`O=C(Oc1ccc(C(=S)N2CCOCC2)cc1)c1ccccc1` gave an inhibition of 3.3%.
Work on `Cc1cccc2sc(N(CCCN(C)C)C(=O)c3cc4ccccc4oc3=O)nc12` yielded an inhibition of 11.8%.
`CC1CCC/C(=C\Nc2ccc3c(c2)OCO3)C1=O` (stereo not drawn) was tested, and the inhibition was 8.9%.
`CCN(CC)c1ccc2ccc(=O)oc2c1` showed an inhibition of 2.1%.
`COc1ccc(NC(=S)Nc2ccc3nsnc3c2)cc1` was tested, and the inhibition was 64.2% (active).
`COc1ccc(C(=O)NCc2ccccc2)cc1Br` was tested, and the inhibition was 1.4%.
`Cc1nn(-c2ccccn2)c2c1-c1nc(N)ncc1CC2` gave an inhibition of 4.1%.
In the case of `CCN1CCN(S(=O)(=O)Cc2ccccc2)CC1`, the inhibition was -0.2%.
`Oc1c(CN2CCCCC2)cc(Br)c2cccnc12` was tested, and the inhibition was 51.6% (active).
`NC(=O)c1sc2nc3c(cc2c1N)CCC3` showed an inhibition of -8%.
With `O=S(=O)(Nc1cc(Sc2ncn[nH]2)c(O)c2ccccc12)c1ccccc1` the inhibition was 99.3% (active).
Work on `O=C(O)/C=C/C(=O)Nc1ccc(SC(F)(F)F)cc1` yielded an inhibition of -22.4%.
Work on `CCn1c(Cc2ccccc2)nnc1SCC(=O)Nc1cc(C)on1` yielded an inhibition of -6.5%.
Compound `O=C(CCCn1cnc([N+](=O)[O-])n1)Nc1ccc(Cl)cc1Cl` has an inhibition of 8.7%.
For `COc1ccc(NC(=O)CSc2nnc(Cn3cnc4ccccc43)o2)cc1`, the inhibition was 4.8%.
Work on `COc1cccc(/C=N/NC(=O)Cn2ccnc2C)c1` yielded an inhibition of 14.6%.
In the case of `O=C(CCN1CCN(c2ccccc2)CC1)N/N=C/c1ccc(O)c(O)c1O`, the inhibition was 57.4% (active).
With `Cc1nc(NC(=O)c2ccccc2)sc1-c1csc(Nc2cccc(Cl)c2)n1` the inhibition was 0.6%.
Work on `CCOc1ccc(S(=O)(=O)Nc2ccc(O)c(Sc3ncn[nH]3)c2)cc1` yielded an inhibition of 3.2%.
`O=C(CSc1nnnn1-c1ccc(F)cc1)NC1CCCCC1` was tested, and the inhibition was 15.6%.
For `COC(=O)C(N)Cc1ccc(O)c(O)c1` (stereo not drawn), the inhibition was 56.9% (active).
Compound `COc1cccc2cc(C(C)N(CCCN3CCOCC3)C(=S)Nc3cccc(C)c3)oc12` (stereo not drawn) has an inhibition of 5.2%.
For `COc1cccc(-c2nnc(NC(=O)Cc3cccs3)s2)c1`, the inhibition was -3%.
With `CCCCn1c(NC(=O)c2ccco2)c(S(=O)(=O)c2ccc(C)cc2)c2nc3ccccc3nc21` the inhibition was 50.9% (active).
`O=C(CC1CCCCC1)OCn1nnc2ccccc2c1=O` showed an inhibition of -0.7%.
With `COc1ccc(C(=O)Oc2ccc(C(=S)N3CCOCC3)cc2)cc1` the inhibition was 51% (active).
`Cn1cc(CNCc2cnc3ccccn23)c(-c2ccc(Oc3ccccc3)cc2)n1` gave an inhibition of 4.9%.
With `N#Cc1nc(COc2ccccc2)oc1NCCCn1ccnc1` the inhibition was 0.3%.
`O=C(N/N=C\c1ccc(-c2ccccc2[N+](=O)[O-])o1)C1COc2ccccc2O1` (stereo not drawn) gave an inhibition of 33.9%.
Compound `Cc1ccc2nc3c(c(N)c2c1)CCN3c1ccccc1` has an inhibition of 0.5%.
For `O=C1/C(=C\c2ccco2)SC(=S)N1c1ccccc1`, the inhibition was 22.8%.
